Shiga toxin inh – A qHTS for Small Molecule Inhibitors of Shiga Toxin; Vero cells, Shiga toxin protein synthesis inhibition reporter; inhibition, % at 38.7 µM; actives 9.2% (n = 290,000); AID 2315, 2010; in the data active means inhibition mostly above about 28%, no sharp cut-off; inactive means mostly below about 43%; further: 0% is about no effect
CHX counter – Cycloheximide Counterscreen for Small Molecule Inhibitors of Shiga Toxin. cell reporter, cycloheximide protein synthesis inhibition counterscreen. actives 12% (n = 300,000). max response, %; in the data active means max response mostly above about 13%, no sharp cut-off; inactive means mostly below about 14%; further: read at 38.3 µM for the half of the compounds with a filed dose; 0% is about no effect
Pf growth 48h – Primary qHTS for delayed death inhibitors of the malarial parasite plastid, 48 hour incubation; Potency, µM (top dose mostly 28.7 µM), for inactives: at the highest dose activity change, negative = inhibition, actives largely listed as inhibitors; actives 5.9% (n = 310,000); AID 504832, 2011; P. falciparum luciferase growth in erythrocytes, 48 h; further: potency means the concentration at half of the fitted maximal effect; on the % scale 0 is the no-effect control and ±100 the full control effect
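Parasite viability was followed by luminescence of a genomically integrated firefly luciferase. Cultures held 0.1% parasitemia at 2% hematocrit (final), incubated under 5% CO2 at 37 C.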
HCMV antiviral – qHTS Assay for inhibitors of the human cytomegalovirus (HCMV); actives 4.5% (n = 410,000); HFF cells, HCMV-luciferase reporter, 72 h; stronger effect = lower value; activity change, negative = inhibition, % at 57.5 µM; in the data active means activity change below about -60%; inconclusive means no clear call, values can overlap the other calls; inactive means above about -39%; further: on the % scale 0 is the no-effect control and ±100 the full control effect
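Compounds were evaluated in HFFs infected with an HCMV luciferase reporter virus (MOI 1 PFU/cell). Luciferase in lysates collected 72 h post infection served as the replication measure.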
Pf growth 96h – Primary qHTS for delayed death inhibitors of the malarial parasite plastid, 96 hour incubation. P. falciparum luciferase reporter growth, 96 h. Potency, µM (titrated, usually from 28.7 µM), without a hit: at the top dose activity change, negative = inhibition, usual class: inhibitors. actives 6.9% (n = 320,000); further: potency means the concentration at half of the fitted maximal effect; on the % scale 0 is the no-effect control and ±100 the full control effect
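Parasite growth measured via integrated firefly luciferase reporter in P. falciparum. Infected erythrocytes at 2% hematocrit, 0.05% parasitemia final were treated 96 hours at 37 C under 5% CO2, and luminescence was read.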
HCV inh – qHTS Assay for Inhibitors of Hepatitis C Virus (HCV); AID 651820, 2012; actives 3.4% (n = 340,000); Potency, µM (doses to about 41.8 µM), for the others: at the highest dose activity change, negative = inhibition, most hits filed as inhibitors; Huh7.5.1 HCVcc-Cre infection, luciferase reporter, 44 h; further: potency means the concentration at half of the fitted maximal effect; on the % scale 0 is the no-effect control and ±100 the full control effect
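Whole-lifecycle infectious HCVcc-Cre system; cells 1,000/well, compound then virus (~0.5 moi) added 4 h after plating, 44 h culture. Luciferase read 15 sec following 15 min substrate incubation, room temp.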
* = called active by the depositor; i = inactive; ? = inconclusive; . = no result shown; + = active, no number. Most compounds without a hit are left out; they make up all but 21% or so of the library. Unless noted, the call rests on the fitted dose curve; in most records, active means well fitted inhibition curve with a large enough effect; inconclusive means small, poorly fitted or top-dose-only effect, or another doubt; inactive means no such curve, though single readings can be large or run the other way.

SMILES	Shiga toxin inh	CHX counter	Pf growth 48h	HCMV antiviral	Pf growth 96h	HCV inh
C=CCOc1cccc(C2/C(=C(\O)c3ccc4c(c3)OCCO4)C(=O)C(=O)N2Cc2cccnc2)c1 (centres undefined)	19.4	-1.8	3.2%	-15.1	?	4.3%
Cc1ccc(-c2c(C(=O)N/N=C/c3ccoc3)nnn2-c2nonc2N)cc1	10.7	8.8	9.28µM*	-32.3	3.29µM*	?
O=C(Nc1ccc(F)cc1)Nc1nnc(-c2ccncc2)s1	24.0	-2.8	?	-94.7*	?	25.1µM*
COCCN(C(=O)CNC(=O)c1ccco1)C(C(=O)NC1CCCC1)c1ccc(F)cc1 (centres undefined)	-9.2	-5.8	34.7%	?	-28.4%	20.6%
CCOC(=O)c1csc(NC(=O)C2CCCCC2)n1	58.9*	26.5*	35.0%	23.9	122.7%	-7.0%
COC(=O)c1ccc(OS(=O)(=O)N(C)C)cc1	98.7*	53.6*	98.9%	-7.9	105.3%	-13.0%
COc1ccc(-c2cc(=O)c3ccccc3s2)cc1	92.5*	29.0*	.	88.7	-2.3%	?
CCc1cccc(NC(=O)CCc2c(C)nc3c(c2C)c(=O)n(C)c(=O)n3C)c1	.	.	.	-18.2	.	.
CCN(C(=O)Cn1cc(S(=O)(=O)Cc2ccccc2Cl)c2ccccc21)c1ccccc1	.	.	.	0.0	.	.
Cc1ccc(NC(=O)CSc2nccn2Cc2ccco2)cc1	89.7*	78.3*	105.4%	31.9	151.3%	23.2%
Cc1cccn2c(=O)c(C(=O)NCCCN3CCCCC3C)c(O)nc12 (centres undefined)	-8.2	-3.7	10.1%	-31.4	?	7.2%
Cc1ccc(N2C(=O)c3ccc(N)cc3C2=O)cc1C	118.7*	30.8*	144.9%	80.8	4.0%	-20.4%
COC(=O)COc1ccc(Oc2nc(NC(C)(C)C)nc(N(C)C)n2)nn1	.	.	.	31.5	.	.
O=C(CN1CCN(c2ccccc2)CC1)Nc1cccc([N+](=O)[O-])c1	3.2	0.1	30.2%	-16.5	25.4%	6.2%
CC1CCN(CC(=O)c2cccs2)CC1	36.7*	13.3*	38.8%	47.5	69.4%	15.1%
O=C(Nc1ccccc1C(=O)N1CCOCC1)c1cc2ccccc2o1	2.4	-3.2	-9.1%	-18.5	18.1%	11.8%
CC(=O)c1cccc(S(=O)(=O)N2CCCC(c3nc4c(nnn4Cc4cccc(Cl)c4)c(=O)[nH]3)C2)c1 (centres undefined)	-3.0	-3.1	7.38µM*	29.6	8.28µM*	?
COC(=O)c1ccc(COC(=O)c2[nH]c(C)c(C(C)=O)c2C)o1	35.8	13.0	-9.3%	33.2	12.1%	2.24µM*
O=C(/C=C/Nc1ccc(Oc2ccccc2Cl)cc1)c1ccco1	117.3*	37.3*	?	2.9	-26.7%	-27.2%
CC1(C(=O)Nc2ccc3c(c2)OCCO3)CSCC(=O)N1C1CC1 (centres undefined)	.	.	.	-2.3	.	.
CCC(=O)N1CCN(c2ccc(NC(=O)c3ccc(-c4ccccc4)cc3)cc2)CC1	-17.9	-0.4	.	.	?	.
c1ccc(C2(c3ccccc3)CC2C2=NCCN2)cc1 (centres undefined)	.	.	?	.	13.5µM*	.
Cc1ccc(CNC(=O)CCC2CCCN(Cc3cccc4ncccc34)C2)o1 (centres undefined)	24.0	11.1*	?	-38.7	-22.3%	-8.6%
COc1ccc([N+](=O)[O-])cc1Nc1ncnc2ccccc12	-9.5	-5.9	14.6%	-61.9*	?	?
Cc1ccc(NC(=O)c2ccc(OCC3CCCO3)cc2)cc1 (centres undefined)	103.9*	57.1*	189.7%	47.9	208.5%	-8.9%
CC(=O)c1c(C)[nH]c(C(=O)OCc2ccc([N+](=O)[O-])cc2)c1C	56.1*	15.1*	12.4%	-15.0	14.0%	5.62µM*
